Assay results from PubChem BioAssay (NCI).
The panel holds about 83,000 compounds, 20% with a hit somewhere; the sample as a whole holds those more often.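 Interpretation: 100, growth as untreated; towards 0, rising growth inhibition; 0, no net growth; 0 to -100, cell death. Compounds scoring below 10 were considered active.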 Unmarked numbers belong to inactive results. The source made the active and inactive calls.

Legend:
Test in all cases: NCI-60 one-dose screen, 48 h (100 = growth as untreated, 0 = no growth, -100 = all killed)
Conditions in all cases: 10 µM unless noted
[1] = tested on: NCI-H23 lung
[2] = tested on: NCI-H226 lung
[3] = tested on: NCI-H322M lung
[4] = tested on: HOP-62 NSCLC
[5] = tested on: NCI-H460 lung
[6] = tested on: HOP-92 NSCLC
[7] = tested on: NCI-H522 lung
[8] = tested on: A549/ATCC NSCLC
[9] = tested on: 786-0 renal
[10] = tested on: DU-145 prostate
[11] = tested on: K-562 leukemia
[12] = tested on: MALME-3M melanoma
[13] = tested on: MDA-MB-231 breast
[14] = tested on: RXF 393 renal
[15] = tested on: SF-268 CNS
[16] = tested on: SF-295 CNS
[17] = tested on: SF-539 CNS
[18] = tested on: UACC-257 melanoma
[19] = tested on: M14 melanoma
[20] = tested on: COLO 205 colon

Row | Compound | growth [1] | growth [2] | growth [3] | growth [4] | growth [5] | growth [6] | growth [7] | growth [8] | growth [9] | growth [10] | growth [11] | growth [12] | growth [13] | growth [14] | growth [15] | growth [16] | growth [17] | growth [18] | growth [19] | growth [20]
1 | COc1ccccc1Nc1nc2c(s1)C1=CC[C@H]3[C@@H]4CC[C@H]([C@H](C)CCCC(C)C)[C@@]4(C)CC[C@@H]3[C@@]1(C)CC2 | 93.3% | 103% | 101% | 95.9% | 108% | 90.8% | 106% | 103% | 114% | 103% | 102% | 101% | 103% | 117% | 102% | 108% | 104% | 110% | 101% | –
2 | CCN(CC)c1nc(SCc2ccccc2Cl)ncc1C | 103% | 81.8% | 121% | 93.1% | 106% | 56% | 99% | 95% | 106% | 109% | 97.7% | 115% | 80.3% | 99.6% | 113% | 97.3% | 129% | 106% | 114% | –
3 | COc1cccc([C@H]2c3[nH]c4ccccc4c3C[C@H]3C(=O)N(CCCCCCC(=O)NO)CC(=O)N23)c1 | 66.8% | 88.7% | 80.2% | 68.6% | 72.9% | -1.94% (active) | 25.6% | 94.9% | 87.8% | 76.9% | 27% | 24.3% | 68.7% | 75% | 88.4% | 87.5% | 60.6% | 51.6% | 59.6% | 60.2%
4 | CN(C)CCNC(=O)c1cccc(-c2cnc3ccc(-c4ccc5c(c4)OCO5)nn23)c1 | 69.2% | 75.3% | 58.6% | 88.4% | 4.35% (active) | 72.4% | 87.7% | 87% | 74.2% | 66.5% | 1.77% (active) | 88.7% | 77.9% | 42.3% | 76.7% | 106% | 66.9% | 108% | 67.7% | 74.8%
5 | CCCCOC(=O)OCc1cc(=O)c(O)co1 | 95.3% | 94.3% | 94.1% | 109% | 101% | 107% | 91.1% | 102% | 98.6% | 113% | 97.4% | 102% | 114% | 113% | 105% | 96.3% | 100% | 104% | 106% | 111%
6 | CC(C)=CCC[C@](C)(O)[C@H]1CC[C@]2(C)[C@@H]1CC[C@@H]1[C@@]3(C)Cc4nccnc4C(C)(C)[C@@H]3CC[C@]12C | 66.9% | 74.6% | 100% | 94.6% | 73.6% | 93.2% | 62.8% | 46.3% | 78.6% | 70.9% | 63.2% | 66.4% | 74.4% | 94.3% | 86.5% | 95.2% | 76.3% | 75.7% | 71.4% | 76.3%
7 | CCOC(=O)/C=C1\S/C(=N\Nc2cc(=O)[nH]c3ccc(Cl)cc23)N(c2ccccc2)C1=O | 90.5% | 89.6% | 98.6% | 88% | 102% | 91.7% | 79.7% | 105% | 93.8% | 96.7% | 54.1% | 92.6% | 92.2% | 77.2% | 96% | 102% | 99.6% | 95.6% | 87.3% | 65%
8 | COC(=O)CNC(=O)[C@H](Cc1ccccc1)NCc1ccncc1 | 101% | 109% | 101% | 97.3% | 108% | 103% | 84.5% | 85.6% | 105% | 105% | 89.1% | 95.7% | 105% | 112% | 107% | 99% | 102% | 84.4% | 105% | –
9 | COC(=O)[C@]1(C)CCC[C@]2(C)[C@H]3C[C@H]4C(C(C)C)=C[C@]3(CC[C@H]21)[C@H]1[C@@H]4[C@@H](OCCC#N)CC[C@@H]1OCCC#N | 46.3% | 46.1% | 98.6% | 75.3% | 33.3% | 26.2% | 28.4% | 37.4% | 37.3% | 57% | 26.8% | 61.9% | 47.3% | -10.5% (active) | 47.9% | 30% | 59.7% | 37.8% | 40.7% | –
10 | C#COc1cccc(Nc2ncnc3ncc(NC(=O)CCl)cc23)c1 | 32.9% [6.25 µM] | 43.8% [6.25 µM] | 59.4% [6.25 µM] | -2.06% [6.25 µM] (active) | -5.59% [6.25 µM] (active) | 59.5% [6.25 µM] | -79.2% [6.25 µM] (active) | 23% [6.25 µM] | -69.6% [6.25 µM] (active) | 8.37% [6.25 µM] (active) | 15.3% [6.25 µM] | 37.1% [6.25 µM] | -4.91% [6.25 µM] (active) | -12.9% [6.25 µM] (active) | -6.57% [6.25 µM] (active) | 33.5% [6.25 µM] | 0.882% [6.25 µM] (active) | 59.4% [6.25 µM] | – | –
11 | COc1cc(CNS(=O)(=O)c2ccc(C)cc2)ccc1OCc1cn(-c2ccc(Br)cc2)nn1 | 103% | 93.5% | 101% | 92.4% | 110% | 112% | 91.8% | 99.5% | 109% | 104% | 94.3% | 104% | 103% | 97.1% | 93.8% | 97.2% | 107% | 110% | 106% | 120%
12 | CC(=O)OC[C@]12CCC(C)(C)C[C@H]1[C@@]1(O)[C@H](O)C[C@@H]3[C@@]4(C)CCCNC(C)(C)[C@@H]4CC[C@@]3(C)[C@]1(C)CC2 | 106% | 102% | 98.1% | 107% | 110% | 112% | 93.6% | 106% | 101% | 111% | 106% | 106% | 103% | 117% | 106% | 102% | 103% | 101% | 92.4% | 117%
13 | N#Cc1c(NC(=O)c2ccccc2)sc2c1CCC(=O)C2 | 5.05% (active) | 14.7% | 71.9% | 40.7% | 16.3% | -22.9% (active) | -12.7% (active) | 52.7% | 25.9% | 40.7% | 4.06% (active) | -12.9% (active) | -11.3% (active) | -1.37% (active) | 16% | 21.7% | -28.4% (active) | 2.08% (active) | 14% | -46.4% (active)
14 | CNC(=O)c1c(NC(=O)c2ccc(C(F)(F)F)cc2)sc2c1CCC(=O)C2 | -5.25% (active) | 9.17% (active) | 29.5% | 14.5% | 4.57% (active) | -35.8% (active) | -26.1% (active) | 13.7% | 10.3% | 29% | 7.84% (active) | -9.54% (active) | -37.1% (active) | -7.89% (active) | 9.61% (active) | -9.06% (active) | -58.6% (active) | 1.26% (active) | -11.6% (active) | -36.1% (active)
15 | CC(=O)[C@@H]1CCC=C2CC[C@]3(C)[C@@H](CC[C@@H]4[C@@]5(C)CCCNC(C)(C)[C@@H]5CC[C@]43C)[C@H]21 | -58.8% (active) | 23.2% | -42.3% (active) | -63.5% (active) | -34.6% (active) | – | -74.1% (active) | -78.1% (active) | -89.5% (active) | -36.8% (active) | -44.6% (active) | -56.1% (active) | -76.5% (active) | -91.9% (active) | 12.3% | -84.7% (active) | 9.45% (active) | -67.4% (active) | -82.1% (active) | -81% (active)
